Growth data for 15 compounds are collected here from PubChem BioAssay (NCI).

The panel holds about 83,000 compounds, 20% with a hit somewhere; the sample as a whole holds those more often.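 Treatment: one concentration, 48 hours, 96-well format. Scoring: percent growth, with anything below 10 considered active.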 Unmarked numbers belong to inactive results. The source made the active and inactive calls.

Test systems include T-47D breast; BT-549 breast; MDA-MB-435 melanoma; SW-620 colon; MCF7 breast; HCT-116 colon; HCC-2998 colon; KM12 colon.
Test in all cases: NCI-60 one-dose screen, 48 h (100 = growth as untreated, 0 = no growth, -100 = all killed)
What all share (settings): 10 µM unless noted

Consider `CCOC(=O)c1c(Nc2ccccc2)nn2c(-c3ccc(OC)c(OC)c3)ccnc12`, for which the growth is 41.3% in the assay with T-47D breast; 112% in the assay with BT-549 breast; 69.6% in the assay with MDA-MB-435 melanoma; 40.9% in the assay on SW-620 colon; 55% with MCF7 breast; 42.7% in the assay with HCT-116 colon. Also, the growth in the assay on HCC-2998 colon was 52.2%; with KM12 colon, 44.9%.

For `C#CCOc1ccc(C(Nc2cc(Cl)ccc2Cl)c2nnnn2C2CCCCC2)cc1` (stereo not given), the growth with T-47D breast was 67.5%; with BT-549 breast, 93.6%; in the assay with MDA-MB-435 melanoma it was 102%; in the assay with SW-620 colon, 91.8%; in the assay on MCF7 breast, 73.4%; with HCT-116 colon, 56.3%. In addition, the values for the growth in the assay on HCC-2998 colon and in the assay with KM12 colon were 90.1% and 92%, respectively.

In the case of `CS(=O)(=O)c1ccc(-c2nn(-c3ccccc3)cc2/C=C/C(=O)c2ccc(Br)cc2)cc1`, the growth in the assay on T-47D breast was 87.8%; in the assay on BT-549 breast, 105%; with MDA-MB-435 melanoma it was 95.3%; in the assay with SW-620 colon, 86.9%; in the assay with MCF7 breast it was 50.2%; with HCT-116 colon, 73.2%. In addition, the growth was 105% in the assay on HCC-2998 colon and 80% in the assay with KM12 colon.

Consider `COc1ccc(S(=O)(=O)n2cc(C=O)c3ccccc32)c(OC)c1`, for which the growth in the assay on T-47D breast is 65.6%; in the assay with BT-549 breast, 64.2%; in the assay with MDA-MB-435 melanoma, 29.6%; in the assay on SW-620 colon, 35.4%; in the assay on MCF7 breast, 25.5%; in the assay with HCT-116 colon, 15.4%. For the same compound, the growth in the assay on HCC-2998 colon was 110%; in the assay on KM12 colon, 95.4%.

In the case of `CCOC(=O)/C=c1\sc2n(c1=O)C1C(NN=2)N(CC)C(=O)N1CC` (stereo not given), the growth with T-47D breast is 84%; in the assay with BT-549 breast, 57.7%; in the assay on MDA-MB-435 melanoma, -17.8% (active); with SW-620 colon it was 31.7%; in the assay with MCF7 breast, 11%; in the assay with HCT-116 colon it was 28.8%. The growth is 77.1% with HCC-2998 colon and 36% in the assay on KM12 colon.

For the compound `Cn1cc(-c2nn3cc(-c4cccnc4)nc3s2)c2cc(F)ccc21`, the growth is 65% in the assay on T-47D breast; 92% in the assay with BT-549 breast; 29.7% in the assay on MDA-MB-435 melanoma; 80.3% in the assay on SW-620 colon; 37.8% in the assay with MCF7 breast; 91% in the assay on HCT-116 colon. Further, the growth with HCC-2998 colon is 96.6%; in the assay with KM12 colon it was 76.4%.

Consider `C#C[C@]1(O)CC[C@H]2[C@@H]3CC=C4c5sc(Nc6ccc(OC)nc6)nc5CC[C@]4(C)[C@H]3CC[C@@]21C`, for which the growth in the assay with T-47D breast is 21.2%; in the assay on BT-549 breast it was 33.3%; in the assay with MDA-MB-435 melanoma it was 48.1%; in the assay with SW-620 colon, -20.8% (active); in the assay with MCF7 breast, 4.25% (active); with HCT-116 colon it was -48.6% (active). Also, the growth was 65.5% in the assay with HCC-2998 colon and 19.6% in the assay on KM12 colon.

As for `O=c1[nH]c(CNc2ccc(NCc3c(-c4ccccc4)no[n+]3[O-])cc2)nc2c1cnn2-c1ccccc1`, the growth in the assay on T-47D breast is 42.5%; in the assay on BT-549 breast, 62.1%; in the assay on MDA-MB-435 melanoma, 77.8%; in the assay on SW-620 colon, 92.8%; with MCF7 breast it was 50.1%; in the assay with HCT-116 colon it was 49.6%. Besides, the growth was 84.4% in the assay with HCC-2998 colon and 73.3% in the assay on KM12 colon.

In the case of `Cc1ccccc1NC1CC(=O)N(c2ccc(Cl)cc2Cl)C1=O` (stereo not given), the growth with T-47D breast is 105%; with BT-549 breast, 123%; in the assay with MDA-MB-435 melanoma, 101%; in the assay on SW-620 colon, 96.2%; with MCF7 breast, 94%; with HCT-116 colon, 108%. Moreover, the growth in the assay on HCC-2998 colon is 109%; in the assay with KM12 colon, 105%.

Consider `C#C[C@]1(O)CC[C@H]2[C@@H]3CC=C4c5sc(Nc6cccc(Cl)n6)nc5CC[C@]4(C)[C@H]3CC[C@@]21C`, for which the growth in the assay with T-47D breast is 25.8%; in the assay on BT-549 breast, 24.1%; in the assay with MDA-MB-435 melanoma, -65.8% (active); in the assay on SW-620 colon, -61% (active); with MCF7 breast, -70.4% (active); with HCT-116 colon it was 10.1%. For the same compound, the growth in the assay on HCC-2998 colon was 24.2%; with KM12 colon, -10.8% (active).

Consider `Oc1ccc(CSc2nnc(-c3ccncc3)o2)c2cccnc12`, for which the growth is 15.8% in the assay on T-47D breast; 23.7% in the assay on BT-549 breast; 13.4% with MDA-MB-435 melanoma; 16.4% in the assay with SW-620 colon; 4.01% (active) in the assay on MCF7 breast; 8.9% (active) with HCT-116 colon. Moreover, the values for the growth in the assay on HCC-2998 colon and in the assay with KM12 colon were 30.2% and 14.2%, respectively.

Take `COC[C@]12CC[C@@H](C)[C@H](C)[C@H]1C1=CC[C@@H]3[C@@]4(C)CCCNC(C)(C)[C@@H]4CC[C@@]3(C)[C@]1(C)CC2`: the growth is 39.8% with T-47D breast; 66.1% in the assay on BT-549 breast; 9.61% (active) with MDA-MB-435 melanoma; -42.1% (active) in the assay on SW-620 colon; -33.2% (active) with MCF7 breast; 5.39% (active) with HCT-116 colon. The growth in the assay with HCC-2998 colon is 20.1%; with KM12 colon it was 19.3%.

Regarding `CNC(=O)c1c(NC(=O)c2ccc(F)cc2F)sc2c1CCC(=O)C2`, the growth in the assay with T-47D breast was -14.2% (active); with BT-549 breast it was 6.83% (active); with MDA-MB-435 melanoma, 12.2%; with SW-620 colon, 5.05% (active); with MCF7 breast, 7.35% (active); with HCT-116 colon, 7% (active). The growth in the assay with HCC-2998 colon is 13.5%; in the assay on KM12 colon, 9.65% (active).

Turning to `C=CCn1c(SCC(=O)Nc2cccc(C(=O)/C=C/c3ccccc3)c2)nc2ccccc2c1=O`, the growth in the assay on T-47D breast is 78.4%; with BT-549 breast, 107%; in the assay on MDA-MB-435 melanoma, 82.9%; with SW-620 colon, 12.2%; with MCF7 breast, 18.3%; in the assay with HCT-116 colon, -3.91% (active). The growth with HCC-2998 colon is 96%; with KM12 colon, 57.5%.

As for `N#C/C(=C\c1ccc2ccccc2c1)C(=O)Nc1sc2c(c1C#N)CCC2`, the growth in the assay with T-47D breast was 87.5%; in the assay with BT-549 breast it was 94.6%; with MDA-MB-435 melanoma, 107%; with SW-620 colon, 111%; with MCF7 breast it was 94.8%; in the assay on HCT-116 colon, 106%. In addition, the growth with HCC-2998 colon is 113%; in the assay with KM12 colon, 101%.
